Compounds without any hit were thinned out: in the full panel of roughly 83,000, 20% have a hit.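 Treatment: one concentration, 48 hours, 96-well format. Scoring: percent growth, with anything below 10 considered active.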 Activity calls are given as the source filed them.

Growth data for nine molecules are collected here from PubChem BioAssay (NCI).

The test system of the experiment is A549/ATCC NSCLC. Briefly: NCI-60 one-dose screen, 48 h (100 = growth as untreated, 0 = no growth, -100 = all killed). The following applies: 10 µM unless noted.
On to `Cc1cc(Cl)cc(NS(=O)(=O)c2ccc(-c3cnc(C4CC4)o3)cc2)c1`, for which the growth was 31.8% (inactive). For the molecule `COc1cc(/C=N/n2cnc3oc(-c4ccccc4)cc3c2=N)cc(CN2CCCCC2)c1O`, the growth was -68.8% (active).

Consider `NS(=O)(=O)Oc1ccc2nc(Nc3ccc(F)c(F)c3)ccc2c1`, for which the growth was 79.6% (inactive). The value for `CC(=O)c1sc(Nc2cccc(Nc3nc(C)c(C)s3)c2)nc1C` was 65.8% (inactive); that for `Cc1cccc(NC(c2cc3cccc4ccc5cccc2c5c43)c2nnnn2C(C)(C)C)c1C` (centres undefined) was 92.7% (inactive); that for `CCOC(=O)c1c(NCC(=O)Nc2cccc([N+](=O)[O-])c2)sc2c1CCCC2` was -13.8% (active).

Regarding `O=c1oc2ccc(-c3ccc(F)cc3F)cc2c(=O)n1-c1ccc(F)c(F)c1`, the growth is 7.96% (active). The value for `Brc1cccc(/C=N/Nc2nc(N/N=C/c3cccc(Br)c3)nc(N3CCOCC3)n2)c1` was 42.6% (inactive); that for `N#C/C(=C\c1ccc2ccccc2c1)C(=O)Nc1sc2c(c1C#N)CCC2` was 98.4% (inactive).
